# From PubChem BioAssay
# ST2 IL33 inh: blocks human ST2 binding to IL-33; Q01638; AlphaLISA ST2-Fc/biotin-IL-33 interaction, 1 h; inhibition, % for hits at 17 µM; hit rate 2.3% among 78,000; in the data active = inhibition above about 30%
# Target sequence (Q01638 whole entry, looked up): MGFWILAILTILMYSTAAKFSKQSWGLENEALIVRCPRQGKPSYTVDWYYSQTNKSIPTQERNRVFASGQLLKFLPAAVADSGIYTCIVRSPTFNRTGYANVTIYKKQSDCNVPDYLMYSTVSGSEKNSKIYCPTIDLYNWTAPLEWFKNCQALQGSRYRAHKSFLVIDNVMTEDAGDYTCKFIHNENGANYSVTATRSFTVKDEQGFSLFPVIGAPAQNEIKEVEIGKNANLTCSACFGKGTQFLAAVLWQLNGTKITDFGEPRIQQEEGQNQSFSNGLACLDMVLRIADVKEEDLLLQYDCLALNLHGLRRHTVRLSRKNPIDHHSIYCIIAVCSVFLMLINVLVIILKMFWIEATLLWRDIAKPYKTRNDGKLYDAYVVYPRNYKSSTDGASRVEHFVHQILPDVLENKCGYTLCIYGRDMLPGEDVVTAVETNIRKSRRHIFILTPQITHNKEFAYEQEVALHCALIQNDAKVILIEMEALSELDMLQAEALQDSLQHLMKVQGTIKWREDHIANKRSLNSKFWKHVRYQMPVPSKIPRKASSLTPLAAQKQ
# Active calls of the source: *; i = inactive. Shown is part of a subset that was picked to be rich in hits.
SMILES,ST2 IL33 inh
O[C@@H]1C[C@@H](c2nc(-c3ccc(C(F)(F)F)cc3)no2)N(Cc2ccc(-c3ccccn3)cc2)C1,i
O=C1NC(=O)c2cc(N=Cc3ccc(Cl)cc3)ccc21,i
O=C(Nc1ncc(S(=O)(=O)c2ccc([N+](=O)[O-])cc2)s1)c1ccccc1Br,i
O=C(Nc1nc2c(s1)CCCC2)c1ccccc1Cl,i
Cc1nc2c(ccc3nc(NC(=O)c4ccc(C)c(C)c4)sc32)s1,41%*
Cc1ccccc1C(NS(=O)(=O)NCc1ccccc1)c1ccncc1 (stereo not drawn),i
COc1ccc(/C=C/c2nc(-c3ccccc3O)n(-c3ccccc3)n2)cc1OC,36%*
O=C(CC(=O)c1ccc([N+](=O)[O-])cc1)c1ccccc1,i
CN(C)c1ccc(/C=C(\C#N)c2nc(-c3ccc(Br)cc3)cs2)cc1,53%*
COc1ccc(-c2cc(C(F)(F)F)nc(NCc3ccccc3)n2)cc1OC,i
CCN(CC)CCNC(=O)C1c2cc(OC)c(OC)cc2C(=O)N(C)C1c1ccc(OC)cc1 (stereo not drawn),i
CN(C)c1ccc(/C=C2\N=C(c3ccccc3)OC2=O)cc1Br,41%*
COc1ccccc1/C=C/C1=NC(=C\c2cccc([N+](=O)[O-])c2)/C(=O)O1,i
O=C(Nc1ccc(Oc2ccccc2)nc1)C1CCN(C(=O)[C@@H]2C[C@@H]3C=C[C@H]2C3)CC1,i
COc1ccc(CNC(=O)[C@H]2O[C@H](CCN3CCN(c4ccccc4)CC3)CC[C@@H]2O)cc1,i
Cc1nc2nc(-c3ccccc3)nn2c(Sc2ccccc2NC(=O)Nc2cccc(F)c2)c1C,i
Cc1nccn1-c1c2c(c(C#N)c3nc4ccccc4n13)CCC2,i
Cc1ccc(NC(=O)C2CCN(S(=O)(=O)c3c(C)noc3C)CC2)nc1,i
Cc1cccc(C2=N/C(=C\c3sccc3C)C(=O)O2)c1,37%*
Cn1c(=O)c2c(-c3ccccc3)n(-c3ccc(F)cc3)cc2n(C)c1=O,i
COc1ccc(Nc2nc3c(C)cccn3c(=O)c2C=NCc2ccccc2)cc1,40%*
CCOc1ccc(S(=O)(=O)N2CCN(c3ccccn3)CC2)c2cccnc12,i
COc1ccc(CC(=O)N2N=C(C)CC2(O)c2cccnc2)cc1 (stereo not drawn),i
COc1ccc(C2=NN(C(=O)CCC(=O)O)C(c3cc4ccc(C)cc4nc3Cl)C2)cc1 (stereo not drawn),i
CC(=O)OC12C[C@H]3C[C@@H](C1)CC(C(=O)N1CCN4CCNC(=O)C4C1)(C3)C2 (stereo partly drawn),i
SMILES,ST2 IL33 inh
COC(=O)C1=C(N)OC2=C(C(=O)CC(c3ccccc3)C2)C1c1ccc(F)cc1 (stereo not drawn),i
Cc1nc2c(ccc3nc(NC(=O)c4cccc(Br)c4)sc32)s1,i
CC(=O)Nc1ccc(/C=C2/SC(=Nc3ccccc3)NC2=O)cc1,31%*
COc1ccc(NC(=O)C(=O)NCc2ccc(F)cc2)cc1,i
O=C1S/C(=C/c2cccc(Cl)c2)C(=O)N1CN1CCCCC1,i
O=C(CCCN1C(=O)c2ccccc2C1=O)NC12C[C@@H]3C[C@@H](CC(O)(C3)C1)C2,i
Cc1cc(C(=O)N(CC2CCN(Cc3ccccc3F)CC2)CC2CCCO2)c(C)o1 (stereo not drawn),i
Oc1ccccc1C1=Nc2ccccc2N=C(c2cccc(F)c2)C1,30%*
COc1ccc2cc3cc(C(=O)NC(C)C)oc3nc2c1,i
CC(=O)N1C(=O)C(=O)c2ccccc21,i
CCc1ccc(Cn2c(CNS(=O)(=O)CC)nc3cccnc32)cc1,i
COc1ccc(NC(=O)c2c(F)cccc2F)c([N+](=O)[O-])c1,i
O=C(c1ccccc1)N1CCCCC1,i
O=c1c2cnn(-c3ccccc3)c2ncn1Cc1c(F)cccc1Cl,i
O=C1c2cccc3cccc(c23)C(=O)N1CCNCCO,i
O=C1c2ccccc2-c2ncnc3c(S(=O)(=O)O)cc(O)c1c23,i
COc1ccccc1N1CCN(CC[C@H]2CN(C(=O)N3CCOCC3)CC[C@H]2CC(=O)O)CC1,33%*
CCc1ccc(NC(=O)C(NS(=O)(=O)c2ccc3c(c2)oc(=O)n3C)C(C)C)cc1 (stereo not drawn),i
CCN1CCN(CCCNC(=O)c2cccn2-c2nnc(N3CCCCC3)s2)CC1,i
O=C(Nc1ccc(Cl)cc1[N+](=O)[O-])c1cccs1,33%*
O=C(CN1C(=O)/C(=C\c2cccc(Cl)c2)Sc2ccccc21)NCc1cccnc1,i
COc1ccc(/C=C2/SC(=Nc3ccccc3)NC2=O)c(OC)c1OC,45%*
CCOc1cc(/C=C2/SC(=O)NC2=O)ccc1OCc1ccccc1,i
CCc1nc(NC)nc(OC)n1,68%*
CCOc1ncccc1C(=O)N1CCCn2nc(C(=O)NC3CC3)cc2C1,i
SMILES,ST2 IL33 inh
COc1cc(C)c(CN2CCN(c3ccc([N+](=O)[O-])cc3)CC2)cc1C,32%*
COCCOC(=O)c1c(C)oc2ccc(OCc3ccc(C)cc3)cc12,i
CC1CCN(c2ncnc3ccccc23)CC1,i
O=S(=O)(N=C(c1ccccc1F)N1CCOCC1)c1ccccc1,i
Cc1cc(Nc2ccc(N(C)C)cc2)c2cc(Cl)ccc2n1,39%*
COc1cccc(-c2cnc(C(F)(F)F)nc2C2CCN(C(=O)CCn3ccc(C)n3)CC2)c1,i
COc1ccc2nc3oc(C(=O)Nc4ccc(F)cc4F)cc3cc2c1,i
Cn1cnc2cc(NCc3ccc(Br)cc3)ccc21,i
COc1cc2[nH]c(=O)n(CCCC(=O)NC(C)C)c(=O)c2cc1OC,i
COc1ccc(N2C(=O)C(=O)C(=C(O)c3ccccc3)C2c2ccc(O)c(OC)c2)cc1 (stereo not drawn),i
CC(=O)Nc1ccc(S(=O)(=O)NCc2ccccc2)cc1,i
Cc1nc(-c2ccc(C(N)=O)cc2)cs1,i
Cc1csc2ncc(C(=O)Nc3ccc(Cl)cc3)c(=O)n12,i
COc1ccc(NC(=O)N2CCC(n3c(C)nc4cccnc43)CC2)cc1,i
CCN(CC)CCC(=O)C=C(C)C,i
Cc1cc(C)n(-c2ccc(C(F)(F)F)cc2[N+](=O)[O-])n1,i
COc1ccccc1CNc1nc(-c2cccnc2)nc2c1CNC2,i
Cc1cc(C)n2c(-c3n[nH]c(CCc4ccccc4)n3)nnc2n1,i
CCCCN(Cc1ccccc1)S(=O)(=O)c1ccc2c(c1)CCC(=O)N2,i
COCC(O)CN1CCN(c2ccc(Cl)cc2[N+](=O)[O-])CC1 (stereo not drawn),i
COc1cc(-c2ncnn2-c2ccc(Cl)cc2)cc(OC)c1OC,i
O[C@@H]1C[C@@H](c2nc(Cc3ccc(F)cc3Cl)no2)N(C2CCOCC2)C1,i
COc1ccc2nc(C)cc(Nc3ccccc3OC)c2c1,i
CCOc1ccc(S(=O)(=O)N2CCSC2c2ccc(OC)c([N+](=O)[O-])c2)cc1 (stereo not drawn),i
CC1(C)CC(=O)C2=C(C1)Nc1[nH]c(=O)[nH]c(=O)c1C2c1ccc(F)cc1 (stereo not drawn),i
O=C1/C(=C/c2ccccc2)CC/C1=C\c1ccccc1,33%*
COc1cc(C2NC(=O)CCC2[N+](=O)[O-])cc(Cl)c1O (stereo not drawn),i
COc1ccc(CC(=O)N2CC[C@@H](CC(=O)O)[C@@H](CCN3CCN(c4cccc(C(F)(F)F)c4)CC3)C2)cc1,i
CCc1cc2c(=O)c(-c3nc4ccccc4s3)coc2cc1OC,i
